# Laboratory results reported in PubChem BioAssay (Tox21).
# Results filed as inconclusive are left out. Activity calls are given as the source filed them. Calls follow the shape of the dose curve; as a rule, active = well fitted activation curve with a large enough effect in the repeat runs; inconclusive = weak or mixed curves; inactive = flat fitted curve, though single readings scatter.
# Experiment: A CellTox Green Cytotoxicity Assay to monitor cytotoxicity in HepG2 cells - 24 hour (AID 1224878); also: nearly all actives have a fitted effect of over 45% in size
# Conditions: CellTox Green fluorescence; series mostly up to 76.8 µM; cytotoxicity: at the top concentration
# Excerpt: National Center for Advancing Translational Sciences [NCATS]
# NIH Chemical Genomics Center [NCGC]
# U.S. Environmental Protection Agency [EPA]
# National Institutes of Environmental Health Sciences [NIEHS]
# National Toxicology Program [NTP]
# Cell-based models are critical for drug discovery. Determining the natural cytotoxic effects resulting from test compounds is an essential research activity. A CellTox Green Cytotoxicity Assay to monitor cytotoxicity in real time of continues cell culture during 40 hours of the compound treatment was used to screen Tox21 10K library compounds in HepG2 cells. CellTox Green Cytotoxicity Assay is a nonlytic, homogeneous, biofluorescent method to measure cytotoxicity in cell culture after experimental manipulation. The assay system uses a proprietary asymmetric cyanine dye that is excluded from viable cells but preferentially stains the dead cell's DNA. […] Viable cells produce no appreciable increases in fluorescence. Therefore, the fluorescence signal produced by the binding interaction with dead cell DNA is proportional to cytotoxicity.
# The mixture of HepG2 cell suspension and reagents were dispensed at 600cells/6 ul/well in 1536-well tissue culture treated black solid bottom plates using a Multidrop dispenser. After the assay plates were incubated at a 37 C/5% CO2 incubator for 5 hours, 23 nL of compounds dissolved in DMSO, positive and negative controls was transferred to the assay plate by a pintool work station. The plates were incubated at 37 C for 40 hours. The fluorescence intensity were measured at 0h, 8h, 16h, 24h, 32h and 40h time points using ViewLux plate reader during compound treatment.
# % is scaled to controls: 0 for no effect and ±100 for the full control effect; potency is read from the fitted curve at half-maximal effect.
SMILES,cytotoxicity,Potency
CCOC(=O)Oc1ccc(CCNC(=O)[C@H](CCSC)NC(C)=O)cc1OC(=O)OCC,-0.755% [at 35.3 µM] (inactive),–
CCOC(=O)c1ccc(NC(=O)CN2CCCCC2)cc1,2.6% [at 35.3 µM] (inactive),–
CC(=O)C(=O)CC(C)C,0.902% (inactive),–
C1CCCCC1,-0.199% (inactive),–
O=C(NS(=O)(=O)/C=C/c1ccccc1)c1ccc(F)cc1Cl,–,54.9 µM (active)
CS(=O)(=O)c1ccc([C@@H](C[C@H]2CCC(=O)C2)C(=O)Nc2cnccn2)cc1Cl,-11.1% (inactive),–
O=C(O)/C=C/c1ccc(O)c(O)c1,9.91% (inactive),–
O=S(=O)(O)CO,14.3% (inactive),–
O[C@@H](CNC[C@H](O)[C@H]1CCc2cc(F)ccc2O1)[C@@H]1CCc2cc(F)ccc2O1,–,10.7 µM (active)
C[C@@H]1C[C@H]2[C@@H]3CCC4=CC(=O)C=C[C@]4(C)[C@@]3(F)[C@@H](O)C[C@]2(C)[C@@]1(O)C(=O)COP(=O)(O)O,-2.74% (inactive),–
CCN(CC)C(=O)/C(C#N)=C/c1cc(O)c(O)c([N+](=O)[O-])c1,-0.243% [at 35.3 µM] (inactive),–
CC/C=C\C/C=C\C/C=C\CCCCCCCC(=O)OCC,0.446% (inactive),–
O=C1OC[C@H](Cc2cccc(O)c2)[C@H]1Cc1cccc(O)c1,-7.37% [at 35.3 µM] (inactive),–
NC(=O)CCCCC(N)=O,0.141% (inactive),–
CC(O)Cn1cnc2c1c(=O)n(C)c(=O)n2C (stereo not given),-5.68% [at 35.3 µM] (inactive),–
Nc1nc2ccc(OC(F)(F)F)cc2s1,6.22% [at 35.3 µM] (inactive),–
CN1CCCN(C(c2ccccc2)c2ccc(Cl)cc2)CC1 (stereo not given),–,23.9 µM (active)
CCCCCCCCCCCSCC(=O)O,1.17% (inactive),–
CCCc1nc2c(C)cc(-c3nc4ccccc4n3C)cc2n1Cc1ccc(-c2ccccc2C(=O)O)cc1,-0.188% [at 35.3 µM] (inactive),–
CC(C)(C)NCC(O)COc1cccc2c1C[C@H](O)[C@H](O)C2 (stereo not given in full),-2.3% [at 35.3 µM] (inactive),–

SMILES,cytotoxicity,Potency
C[C@H](CS)C(=O)N1CCC[C@H]1C(=O)O,-0.114% [at 35.3 µM] (inactive),–
O=C(O)CCS,-6.04% (inactive),–
COc1cc(S(=O)(=O)Nc2ccccc2)c(OC)cc1N,0.14% (inactive),–
CC(C)c1ccc(C(=O)N=C(N)N)cc1S(C)(=O)=O,-1.76% [at 35.3 µM] (inactive),–
CCCCCCC(CO)CCCC (stereo not given),29.2% (inactive),–
CC(=O)NCCO,4.85% (inactive),–
CCCCCCCCCCCCCOC(=O)CCSCCC(=O)OCCCCCCCCCCCCC,-0.358% [at 15.8 µM] (inactive),–
CCN(CC)c1cccc(O)c1,-1.8% (inactive),–
BrC(Br)C(Br)Br,9.82% (inactive),–
c1ccc2sc(SSc3nc4ccccc4s3)nc2c1,3.43% [at 15.8 µM] (inactive),–
O=NN(CCCl)C(=O)NCCCl,–,4.77 µM (active)
Cc1ccc2c(c1)CCCN2,2.75% (inactive),–
CCCCCC,0.348% (inactive),–
COc1ccc(C2C(=O)c3ccccc3C2=O)cc1,-3.04% [at 35.3 µM] (inactive),–
CNC1CCCN(c2c(F)cc3c(=O)c(C(=O)O)cn(C4CC4)c3c2OC)C1 (stereo not given),-8.24% [at 35.3 µM] (inactive),–
CCOCCC(=O)OCC,-2.98% (inactive),–
CCOC(=O)C(C)O (stereo not given),-5.08% (inactive),–
CCN(CC)c1ccc(C(=C2C=CC(=[N+](CC)CC)C=C2)c2ccc(S(=O)(=O)O)cc2S(=O)(=O)[O-])cc1,-21% (inactive),–
O=C(c1ccccc1)C1CCC1,–,38.9 µM (active)
CC(C)(C(=O)c1cccnc1)c1cccnc1,-15.1% [at 35.3 µM] (inactive),–
